# Test results reported in PubChem BioAssay (NCATS).
# Results filed as inconclusive are left out. A call without a number means that no potency is given here. The source made the active and inactive calls. Calls come from the whole dose curve; as a rule, active = well fitted curve in the direction sought with a large enough effect; inconclusive = small, poorly fitted or top-dose-only effect, or another doubt; inactive = no such curve, though single readings can be large; an effect the other way counts as inactive or inconclusive. Where a SMILES comes first, the peptide text is derived from it. [ ]: non-standard residue; d: D form. dPhe(4-Cl) = N[C@H](Cc1ccc(Cl)cc1)C(=O)O; d2Nal = N[C@H](Cc1ccc2ccccc2c1)C(=O)O; dCit = NC(=O)NCCC[C@@H](N)C(=O)O; d3Pal = N[C@H](Cc1cccnc1)C(=O)O
# What was measured:
# HEK293 = assay: Cytotoxic Profiling of Annotated Libraries Using Quantitative High-Throughput Screening (AID 1296008); conditions: Five cell lines viability, CellTiter-Glo ATP luminescence, 48-72 h; max response: hits give low values; note: nearly all actives have a fitted effect of over 60% in size; note: potency is the fitted concentration of half-maximal effect
# Procedure, shortened: (§1)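 Cells exposed to compounds for 48 or 72 hr at 37 degrees Celsius. Viability read as ATP-coupled luminescence with CellTiter-Glo after 10 min at room temperature.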
# HaCat = assay: as above; conditions: Five cell lines viability, CellTiter-Glo ATP luminescence, 48-72 h; max response: hits give low values
# Procedure, shortened: as §1
# KB-3-1 = assay: as above; conditions: Five cell lines viability, CellTiter-Glo ATP luminescence, 48-72 h; max response: hits give low values
# Procedure, shortened: as §1
# NIH3T3 = assay: as above; conditions: Five cell lines viability, CellTiter-Glo ATP luminescence, 48-72 h; max response: hits give low values
# Procedure, shortened: as §1
# C33A = assay: Primary qHTS to identify gynecologic anti-cancer compounds using libraries of approved drugs and bioactive compounds (AID 1345084); conditions: Gynecologic cancer cell panel viability, ATPlite luminescence, 48 h; series mostly up to 57.5 µM; note: nearly all actives have a fitted effect of over 55% in size
# Procedure, shortened: (§2)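 Five-concentration response, 48 h; readout is ATP-driven luciferase luminescence.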
# CAOV3 = assay: as above; conditions: Gynecologic cancer cell panel viability, ATPlite luminescence, 48 h; series mostly up to 57.5 µM
# Procedure, shortened: as §2
# CASKI = assay: as above; conditions: Gynecologic cancer cell panel viability, ATPlite luminescence, 48 h; series mostly up to 57.5 µM
# Procedure, shortened: as §2
# Es-2 = assay: as above; conditions: Gynecologic cancer cell panel viability, ATPlite luminescence, 48 h; series mostly up to 57.5 µM
# Procedure, shortened: as §2
# HeLa = assay: as above; conditions: Gynecologic cancer cell panel viability, ATPlite luminescence, 48 h; series mostly up to 57.5 µM
# Procedure, shortened: as §2
# Hek293T = assay: as above; conditions: Gynecologic cancer cell panel viability, ATPlite luminescence, 48 h, control line for the selectivity index; series mostly up to 57.5 µM
# Procedure, shortened: as §2
# JEG-3 = assay: as above; conditions: Gynecologic cancer cell panel viability, ATPlite luminescence, 48 h; series mostly up to 57.5 µM
# Procedure, shortened: as §2
Compound,max response (HEK293),max response (HaCat),max response (KB-3-1),max response (NIH3T3),Potency (C33A),Potency (CAOV3),Potency (CASKI),Potency (Es-2),Potency (HeLa),Potency (Hek293T),Potency (JEG-3),outcome (KB-3-1),Potency (HEK293),"activity change, negative = cytotoxicity (C33A)","activity change, negative = cytotoxicity (CAOV3)","activity change, negative = cytotoxicity (CASKI)","activity change, negative = cytotoxicity (Es-2)","activity change, negative = cytotoxicity (HeLa)","activity change, negative = cytotoxicity (Hek293T)","activity change, negative = cytotoxicity (JEG-3)"
Cc1ccc(NC(=O)C(=O)NC2CC(C)(C)NC(C)(C)C2)cc1,1.35% (inactive),-22.4% (inactive),-0.25% (inactive),-7% (inactive),inactive,inactive,inactive,inactive,inactive,inactive,inactive,,,,,,,,,
CC(=O)N[C@H](Cc1ccc2ccccc2c1)C(=O)N[C@H](Cc1ccc(Cl)cc1)C(=O)N[C@H](Cc1cccnc1)C(=O)N[C@@H](CO)C(=O)N[C@@H](Cc1ccc(O)cc1)C(=O)N[C@H](CCCNC(N)=O)C(=O)N[C@@H](CC(C)C)C(=O)N[C@@H](CCCN=C(N)N)C(=O)N1CCC[C@H]1C(=O)N[C@H](C)C(N)=O (Ac-[d2Nal][dPhe(4-Cl)][d3Pal]SY[dCit]LRP[dA]-NH2),-0.834% (inactive),-5.33% (inactive),9.13% (inactive),4.07% (inactive),inactive,inactive,inactive,inactive,inactive,inactive,inactive,,,,,,,,,
COc1ccc(/C=C\C(=O)O)c(O[C@@H]2O[C@H](CO)[C@@H](O)[C@H](O)[C@H]2O)c1,-0.642% (inactive),-1.35% (inactive),,0.681% (inactive),inactive,inactive,inactive,inactive,inactive,inactive,inactive,inactive,,,,,,,,
O=C(O[C@H]1[C@@H]2C[C@@H]3OC[C@](O)([C@@H]1Cl)[C@H]2C(O[C@@H]1O[C@H](CO)[C@@H](O)[C@H](O)[C@H]1O)O3)c1ccc(O)c(O)c1 (some centres not stated),-2.09% (inactive),-10.7% (inactive),6.86% (inactive),3.52% (inactive),inactive,inactive,inactive,inactive,inactive,inactive,inactive,,,,,,,,,
COc1cc(C)c(C(=O)O[C@H]2[C@@H](OC(C)=O)[C@H](n3ccc(=O)[nH]c3=O)O[C@@H]2CO)c(OC)c1,-0.552% (inactive),-9.32% (inactive),0.943% (inactive),-14.4% (inactive),inactive,inactive,inactive,inactive,inactive,inactive,inactive,,,,,,,,,
CC(C)c1cc(C(=O)N2CC[C@@H](NC(=O)C3CC3)C2)n[nH]1,-9.12% (inactive),0.869% (inactive),2.09% (inactive),-14.5% (inactive),inactive,inactive,inactive,inactive,inactive,inactive,inactive,,,,,,,,,
COC(=O)C[C@H]1C(C)(C)[C@H](OC(C)=O)C2CC3=C4CC(=O)O[C@@H](c5ccoc5)[C@]4(C)CCC3[C@@]1(C)C2=O (some centres not stated),-19.9% (inactive),1.4% (inactive),4.19% (inactive),-4.77% (inactive),inactive,inactive,inactive,inactive,inactive,inactive,inactive,,,,,,,,,
C=C1CCC2C(C)(C)C(O)CCC2(C)C1CCC(C)CCO (configuration not stated),,-1.49% (inactive),-10.1% (inactive),-0.535% (inactive),inactive,inactive,inactive,inactive,inactive,inactive,inactive,,11.4 µM (active),,,,,,,
CC1(C)CC[C@]2(C(=O)O[C@@H]3O[C@H](CO[C@@H]4O[C@H](CO)[C@@H](O)[C@H](O)[C@H]4O[C@@H]4O[C@H](CO)[C@@H](O)[C@H](O)[C@H]4O)[C@@H](O)[C@H](O[C@@H]4O[C@H](CO)[C@@H](O)[C@H](O)[C@H]4O)[C@H]3O)CC[C@]3(C)C(=CCC4[C@@]5(C)CC[C@@H](O)[C@@](C)(C(=O)O[C@@H]6O[C@H](CO)[C@@H](O)[C@H](O)[C@H]6O)C5CC[C@]43C)[C@@H]2C1 (some centres not stated),-9.43% (inactive),-7.02% (inactive),,1.8% (inactive),,,,,,,,inactive,,-23% [at 6.55 µM] (inactive),2.18% [at 6.55 µM] (inactive),-2.18% [at 6.55 µM] (inactive),0.72% [at 6.55 µM] (inactive),5.19% [at 6.55 µM] (inactive),16.4% [at 6.55 µM] (inactive),-0.894% [at 6.55 µM] (inactive)
CC(C)=CCC/C(C)=C/CCC1(C)Oc2c(c(O)cc3c2CN(C(CCC(=O)O)C(=O)O)C3=O)CC1O (configuration not stated),-4.48% (inactive),-10.3% (inactive),,-11% (inactive),inactive,inactive,inactive,inactive,inactive,inactive,inactive,inactive,,,,,,,,
CC1(C)CCC2(C(=O)OC3OC(CO)C(O)C(O)C3O)CCC3(C)C(=CCC4C5(C)CCC(OC6OC(C(=O)O)C(OC7OC(CO)C(O)C(O)C7O)C(OC7OC(CO)C(O)C(O)C7O)C6O)C(C)(C)C5CCC43C)C2C1 (configuration not stated),4.12% (inactive),0.399% (inactive),6.58% (inactive),-0.359% (inactive),,,,,,,,,,-2.64% [at 11.6 µM] (inactive),3.96% [at 11.6 µM] (inactive),5.46% [at 11.6 µM] (inactive),-0.153% [at 11.6 µM] (inactive),10.1% [at 11.6 µM] (inactive),-1.3% [at 11.6 µM] (inactive),-1.35% [at 11.6 µM] (inactive)
CC1OC(OCC2OC(OC3CCC4(C)C(CCC5(C)C4CC=C4C6CC(C)(C)CCC6(C(=O)OC6OC(CO)C(O)C(O)C6O)CCC45C)C3(C)CO)C(O)C(O)C2O)C(O)C(O)C1O (configuration not stated),-5.12% (inactive),2.13% (inactive),9.22% (inactive),0.258% (inactive),,,,,,,,,,10.1% [at 11.6 µM] (inactive),17.5% [at 11.6 µM] (inactive),14.8% [at 11.6 µM] (inactive),0.0336% [at 11.6 µM] (inactive),-1.23% [at 11.6 µM] (inactive),-5.88% [at 11.6 µM] (inactive),-1.04% [at 11.6 µM] (inactive)
C=C1C[C@]23C[C@H]1CC[C@H]2[C@]1(C)CCC[C@@](C)(C(=O)O)[C@H]1[C@@H]3C(=O)O,-6% (inactive),-5.4% (inactive),0.882% (inactive),2.88% (inactive),inactive,inactive,inactive,inactive,inactive,inactive,inactive,,,,,,,,,
CC[C@@H](O)C[C@@H]1C(C)=C[C@@H]2CCCC[C@@H]2[C@@]1(C)C(=O)O,-6.46% (inactive),-3.74% (inactive),,-7.4% (inactive),inactive,inactive,inactive,inactive,inactive,inactive,inactive,inactive,,,,,,,,
C=C(C)[C@@H]1CC[C@]2(C)CC[C@]3(C)[C@H](CC[C@@H]4[C@@]5(C)CC[C@@H](O)C(C)(C)[C@@H]5CC[C@]43C)[C@@H]12,-21% (inactive),0.908% (inactive),-4.19% (inactive),1.04% (inactive),inactive,inactive,inactive,inactive,inactive,inactive,inactive,,,,,,,,,
CC(=O)O[C@H]1C[C@@](O)(C(C)C)C2[C@@H](OC(=O)c3ccc(O)cc3)C[C@@]3(C)O[C@H]3C[C@]21C (some centres not stated),-5.37% (inactive),-5.18% (inactive),2.79% (inactive),-4.8% (inactive),inactive,inactive,inactive,inactive,inactive,inactive,inactive,,,,,,,,,
CCOC(=O)c1cc(C#N)c(N2CCC(C(=O)NS(=O)(=O)Cc3ccccc3)CC2)nc1C,-0.212% (inactive),2.62% (inactive),,4.98% (inactive),inactive,inactive,inactive,inactive,inactive,inactive,inactive,inactive,,,,,,,,
CC(C)(C)C(=O)CN1C(=O)[C@H](NC(=O)Nc2cccc(C(=O)O)c2)CN(C2CCCCC2)c2ccccc21,1.37% (inactive),-3.07% (inactive),,1.3% (inactive),inactive,inactive,inactive,inactive,inactive,inactive,inactive,inactive,,,,,,,,
Cn1nc(C(C)(C)C)cc1C(=O)NC(Cc1cccc(Cl)c1)C(=O)NCC#N (configuration not stated),-17.2% (inactive),-59.1% (inactive),1.87% (inactive),0.163% (inactive),inactive,inactive,inactive,inactive,inactive,inactive,inactive,,,,,,,,,
Cc1cc(C)c2c(N)c(C(=O)NCc3ccc(Cl)cc3)sc2n1,-96.1% (inactive),-6.45% (inactive),-4.61% (inactive),-1.38% (inactive),inactive,inactive,inactive,inactive,inactive,inactive,inactive,,,,,,,,,
COc1ccc(C2(O)CCC(N3CC[C@@H](NC(=O)CNC(=O)c4cccc(C(F)(F)F)c4)C3)CC2)cn1 (some centres not stated),-19.1% (inactive),0.0677% (inactive),-12.4% (inactive),-3.76% (inactive),inactive,inactive,inactive,inactive,inactive,inactive,inactive,,,,,,,,,
CC1(C)CC[C@]2(C(=O)O)CC[C@]3(C)C(=CCC4[C@@]5(C)CC[C@H](O[C@@H]6O[C@H](C(=O)O)[C@@H](O[C@@H]7OC[C@@H](O)[C@H](O)[C@H]7O)[C@H](O)[C@H]6O)C(C)(C)C5CC[C@]43C)C2C1O (some centres not stated),2.41% (inactive),-24% (inactive),,-13.7% (inactive),inactive,inactive,inactive,inactive,inactive,inactive,inactive,inactive,,,,,,,,
